Rows were chosen to be rich in hits. Some 31% of all compounds tested hit in one or more screens of this group.
CYP2C9 inhib: inhibitors of human CYP2C9; P11712; AID 777; CYP2C9 Supersomes, luciferin-H conversion, luminescence; 96,000 compounds, 20% hits; inhibition, % at 5 µM;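 active means blocking of liver enzyme CYP2C9 beyond about 50% at 5 µM, limit read from the data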
CYP2C19 activ: activators of human cytochrome P450 2C19. activation factor at 5 µM. recombinant CYP2C19, luciferin-H EGE luminescence; active compounds read high; 0 = fully inhibited enzyme, 1 = untreated enzyme. P33261. AID 1025. 96,000 tested, under 10 active;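 active means activation factor of at least 2 at 5 µM in the primary screen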
Target sequence (P33261 whole entry, looked up): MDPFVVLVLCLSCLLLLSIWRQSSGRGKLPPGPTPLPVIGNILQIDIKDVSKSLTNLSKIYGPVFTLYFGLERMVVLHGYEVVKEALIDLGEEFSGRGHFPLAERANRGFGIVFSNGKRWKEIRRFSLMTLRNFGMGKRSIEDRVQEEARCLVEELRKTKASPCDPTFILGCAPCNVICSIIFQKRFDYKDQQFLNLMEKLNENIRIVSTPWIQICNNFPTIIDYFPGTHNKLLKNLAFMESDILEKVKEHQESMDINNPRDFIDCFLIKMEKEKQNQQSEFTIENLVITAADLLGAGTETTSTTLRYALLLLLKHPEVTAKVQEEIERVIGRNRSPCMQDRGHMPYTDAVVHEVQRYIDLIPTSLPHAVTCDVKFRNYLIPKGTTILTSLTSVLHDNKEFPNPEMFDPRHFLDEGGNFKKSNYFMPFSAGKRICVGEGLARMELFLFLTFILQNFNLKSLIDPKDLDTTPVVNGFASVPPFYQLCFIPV
CYP2C19 inh: inhibitors of human CYP2C19; AID 778; P33261; inhibition, % at 5 µM; CYP2C19 Supersomes, luciferin-H EGE luminescence, 30 min; 96,000 compounds, 21% hits;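 active means CYP2C19 inhibition above a set limit at 5 µM in the primary screen, cut at about 50% in these data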
CYP2C9 activ: CYP2C9 (human) activation; AID 1024; 96,000 compounds, 1.4% hits; activation factor at 5 µM; P11712; recombinant CYP2C9, luciferin-H conversion, luminescence; active compounds read high; factor 1 = untreated enzyme, 0 = blocked;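 active means activation factor of 2 or more for CYP2C9 at a 5 µM dose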
Large screens that a line does not name were inactive.

CCOC(=O)/C(=C/c1c2ccccc2cc2ccccc12)NC(=O)c1ccccc1	none
CCN(CC)c1ccc(C2C(C(=O)OC(C)C)C(=O)CC(C)(O)C2C(=O)OC(C)C)cc1 (stereo unspecified)	none
COc1cc(CC(=O)OCC(=O)Nc2cc(S(=O)(=O)N3CCCC3)ccc2Cl)cc(OC)c1OC	none
Clc1ccc(CNc2nnnn2-c2ccccc2)c(Cl)c1	CYP2C9 inhib 53.2, CYP2C19 inh 97.8
CC(=O)OC(C(=O)NC1CCCCC1)c1cccc(C)c1 (stereo unspecified)	none
COc1ccccc1CN=Cc1[nH]c2ccc(Br)c(Cl)c2c1O	CYP2C9 inhib 73.3, CYP2C19 inh 84.8
Cc1ccc(Cn2nnc3c(=O)[nH]c(C4CCN(C(=O)Cc5cccs5)CC4)nc32)cc1	CYP2C9 inhib 89
Cc1cc(NC(=O)c2cccs2)n(-c2ccccc2)n1	CYP2C19 inh 70
CCCCNC(=O)c1onc(CSc2cccc(C)c2)c1C(=O)O	CYP2C9 inhib 76
O=C(O)CCC(=O)NCC1OCCc2ccccc21 (stereo unspecified)	none
Cc1nc(SCC(=O)Nc2ccc3c(c2)OCCO3)c2oc3ccccc3c2n1	CYP2C9 inhib 73.0, CYP2C19 inh 96.4
O=C(NCc1ccco1)C1CCN(c2nc3ccccc3n2Cc2ccccc2F)CC1	none
Cc1ccc(Cn2nnc3c(=O)[nH]c(C4CCN(S(=O)(=O)c5ccccc5)CC4)nc32)cc1	CYP2C9 inhib 79
CCOc1ccc(NC(=O)CSc2nnc(CCNC(=O)c3ccc(OC)cc3)n2C)cc1	CYP2C9 inhib 56.7
COc1cccc(NC2CC(=O)N(CCc3ccccc3)C2=O)c1 (stereo unspecified)	none
Cc1cccc2[nH]c3c(N4CCN(C(=O)c5ccco5)CC4)ncnc3c12	CYP2C19 inh 90
Cc1cc(-c2ccccc2)nc2[n+]1CCN2C	none
COc1cc(-c2nnc(-c3ccc(S(=O)(=O)c4ccccc4)cc3)o2)cc(OC)c1OC	CYP2C9 inhib 61, CYP2C19 inh 61
Cn1cc(Br)c(C(=O)NNC(=O)c2cccc(Br)c2)n1	none
Cc1cc2nc(-c3ccc(SCC(=O)Nc4ccc5c(c4)OCCO5)nc3)[nH]c2cc1C	CYP2C9 inhib 77.5
COc1ccc(/C=N\NC(=O)COc2ccc(C(C)(C)C)cc2)cc1Cn1nc(C)cc1C	CYP2C9 inhib 95.0, CYP2C19 inh 53.1
CCOC(=O)N1CCN(C(=O)CS(=O)(=O)c2cn(Cc3cccc(F)c3)c3ccccc23)CC1	none
O=P(O)(O)CP(=O)(O)O	none
CCc1nnc(NC(=O)CSc2nnc(Cc3ccc(OC)cc3)o2)s1	CYP2C9 inhib 53
CC(C)OCCCNC(=O)c1ccc(NS(C)(=O)=O)cc1	none
CCOC(=O)CCSc1nnc(-c2cccnc2)n1-c1ccccc1OC	CYP2C19 inh 54.0
O=C(N/N=C/c1ccc(Sc2ccccn2)o1)c1cc2ccccc2cc1O	CYP2C9 inhib 87.9, CYP2C19 inh 98.2
Cc1cc(C)nc(-n2nc(C)cc2Nc2ccccc2)n1	none
COc1cc(C(=O)NC2CCN(Cc3nnnn3Cc3cccs3)CC2)cc(OC)c1OC	none
Cc1ccccc1-n1c(SCc2ccccn2)nc2n[nH]c(C)c2c1=N	none
CCC1CCCCN1C(=O)CSc1nnc(-c2cccs2)o1 (stereo unspecified)	CYP2C19 inh 98
C=CCNC(=O)c1ccc(CNS(=O)(=O)c2ccc(NC(C)=O)cc2)cc1	CYP2C9 inhib 57
COC(=O)c1ccccc1NC(=S)NC(NC(=O)c1ccco1)C(Cl)(Cl)Cl (stereo unspecified)	CYP2C9 inhib 88
O=C(Nc1cccs1)NC1CCCC1	none
COc1ccccc1C(=O)N1C(CC(=O)Nc2cc(Cl)ccc2C)C(=O)NC2CCCCC21 (stereo unspecified)	none
COc1ccc(N2CCC(CNC(=O)Nc3cccc(OC)c3)C2)cc1 (stereo unspecified)	CYP2C9 inhib 76
CC(C)CCNc1nc2c(c(=O)n(Cc3cccc(F)c3)c(=O)n2C)n1C	CYP2C9 inhib 85, CYP2C19 inh 88
Nn1c(Cc2ccccc2F)nnc1SCn1nnc2ccccc2c1=O	CYP2C19 inh 64.0
COc1[nH]c(/N=C/c2ccccc2)c(C#N)c1C#N	CYP2C9 inhib 75
Cc1ccc(C2C(=O)N(C3CCCC3)CC(=O)N2CC2COc3ccccc3O2)cc1 (stereo unspecified)	none
O=C(CSc1n[nH]c(=O)n1C1CC1)Nc1cc(Cl)ccc1Oc1ccccc1	CYP2C9 inhib 83, CYP2C19 inh 59
COc1ccc2nc(N3C(=O)CC(Cc4cc(C)cc(C)c4)C3=O)sc2c1 (stereo unspecified)	none

Source: PubChem (Sanford-Burnham Center for Chemical Genomics)
